# ± gives the standard deviation of the averaged measurements. The full data set covers some 5,400 targets. This sample favours those with the largest changes.
# Compound: Nc1nc2c(ncn2[C@@H]2O[C@H](COP(=O)(O)OP(=O)(O)OP(=O)(O)O)[C@@H](O)[C@H]2O)c(=O)[nH]1 [guanosine triphosphate]
# Test: NP40-soluble protein abundance relative to vehicle (solubility fold change) (ratio); higher = more soluble protein in presence of GTP
# Details: concentration: 10mM
# Procedure, shortened: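 Jurkat crude lysate prepared with a Dounce homogeniser was treated at eight concentrations spanning 0.1 to 10 mM, 10 min at room temperature then 3 min at 37 °C. Solubilisation with 0.8% NP40 and benzonase and ultracentrifugation preceded TMT labelling of the supernatant for LC-MS/MS. Fold change against the detergent-processed vehicle was determined per replicate from vsn-normalised intensities, across three independent experiments.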
# Sequence of UniProt Q9Y333 (Q9Y333 whole entry): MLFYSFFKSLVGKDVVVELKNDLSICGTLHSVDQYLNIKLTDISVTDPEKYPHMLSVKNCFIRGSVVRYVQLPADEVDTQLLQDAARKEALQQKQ
# Sequence of UniProt Q92804 (Q92804 whole entry): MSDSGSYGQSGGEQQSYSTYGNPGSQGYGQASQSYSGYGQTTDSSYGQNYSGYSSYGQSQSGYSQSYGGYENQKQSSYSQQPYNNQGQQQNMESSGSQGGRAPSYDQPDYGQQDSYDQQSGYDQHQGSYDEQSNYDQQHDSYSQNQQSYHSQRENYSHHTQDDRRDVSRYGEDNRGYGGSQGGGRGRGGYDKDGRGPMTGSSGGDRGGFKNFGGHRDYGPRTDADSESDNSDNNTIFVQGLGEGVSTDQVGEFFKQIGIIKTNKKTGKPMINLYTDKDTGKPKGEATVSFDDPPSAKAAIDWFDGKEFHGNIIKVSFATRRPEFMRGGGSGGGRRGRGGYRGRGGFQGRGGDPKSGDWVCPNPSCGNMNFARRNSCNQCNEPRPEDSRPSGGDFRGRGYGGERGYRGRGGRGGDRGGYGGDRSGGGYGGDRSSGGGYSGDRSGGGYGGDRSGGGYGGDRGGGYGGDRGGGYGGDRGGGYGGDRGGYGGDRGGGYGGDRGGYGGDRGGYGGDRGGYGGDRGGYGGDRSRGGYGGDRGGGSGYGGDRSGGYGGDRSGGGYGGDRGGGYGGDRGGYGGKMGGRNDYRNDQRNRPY
# Sequence of UniProt Q9Y3L3 (Q9Y3L3 whole entry): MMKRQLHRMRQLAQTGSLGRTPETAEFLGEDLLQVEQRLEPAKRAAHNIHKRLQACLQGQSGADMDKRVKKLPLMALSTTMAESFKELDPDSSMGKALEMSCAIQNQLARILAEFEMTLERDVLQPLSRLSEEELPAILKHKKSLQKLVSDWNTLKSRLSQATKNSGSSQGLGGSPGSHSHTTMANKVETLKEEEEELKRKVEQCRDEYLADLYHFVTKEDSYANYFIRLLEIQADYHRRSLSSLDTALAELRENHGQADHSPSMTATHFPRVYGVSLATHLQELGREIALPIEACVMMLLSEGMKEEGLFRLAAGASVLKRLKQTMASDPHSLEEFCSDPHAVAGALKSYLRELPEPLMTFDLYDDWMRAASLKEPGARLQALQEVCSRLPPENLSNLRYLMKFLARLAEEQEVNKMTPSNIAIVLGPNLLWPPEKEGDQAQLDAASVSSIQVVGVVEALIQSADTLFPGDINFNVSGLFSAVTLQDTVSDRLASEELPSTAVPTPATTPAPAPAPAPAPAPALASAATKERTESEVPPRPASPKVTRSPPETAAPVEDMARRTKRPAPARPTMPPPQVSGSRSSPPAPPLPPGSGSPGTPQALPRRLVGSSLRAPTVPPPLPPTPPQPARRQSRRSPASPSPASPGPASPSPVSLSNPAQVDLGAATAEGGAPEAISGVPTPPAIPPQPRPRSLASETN
# Sequence of UniProt Q9Y512 (Q9Y512 whole entry): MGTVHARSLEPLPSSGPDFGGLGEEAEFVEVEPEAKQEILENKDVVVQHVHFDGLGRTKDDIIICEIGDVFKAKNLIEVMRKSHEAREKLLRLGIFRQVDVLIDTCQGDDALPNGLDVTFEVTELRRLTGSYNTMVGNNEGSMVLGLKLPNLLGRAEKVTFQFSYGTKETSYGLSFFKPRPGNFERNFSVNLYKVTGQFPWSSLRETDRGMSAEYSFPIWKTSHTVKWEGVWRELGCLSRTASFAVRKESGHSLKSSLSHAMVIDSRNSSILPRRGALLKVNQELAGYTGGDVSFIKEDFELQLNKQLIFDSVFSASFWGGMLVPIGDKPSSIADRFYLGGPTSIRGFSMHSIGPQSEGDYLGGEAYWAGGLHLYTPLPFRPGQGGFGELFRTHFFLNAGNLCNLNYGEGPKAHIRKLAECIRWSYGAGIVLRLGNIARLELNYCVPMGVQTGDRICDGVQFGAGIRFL
# Sequence of UniProt Q9H0A0 (Q9H0A0 whole entry): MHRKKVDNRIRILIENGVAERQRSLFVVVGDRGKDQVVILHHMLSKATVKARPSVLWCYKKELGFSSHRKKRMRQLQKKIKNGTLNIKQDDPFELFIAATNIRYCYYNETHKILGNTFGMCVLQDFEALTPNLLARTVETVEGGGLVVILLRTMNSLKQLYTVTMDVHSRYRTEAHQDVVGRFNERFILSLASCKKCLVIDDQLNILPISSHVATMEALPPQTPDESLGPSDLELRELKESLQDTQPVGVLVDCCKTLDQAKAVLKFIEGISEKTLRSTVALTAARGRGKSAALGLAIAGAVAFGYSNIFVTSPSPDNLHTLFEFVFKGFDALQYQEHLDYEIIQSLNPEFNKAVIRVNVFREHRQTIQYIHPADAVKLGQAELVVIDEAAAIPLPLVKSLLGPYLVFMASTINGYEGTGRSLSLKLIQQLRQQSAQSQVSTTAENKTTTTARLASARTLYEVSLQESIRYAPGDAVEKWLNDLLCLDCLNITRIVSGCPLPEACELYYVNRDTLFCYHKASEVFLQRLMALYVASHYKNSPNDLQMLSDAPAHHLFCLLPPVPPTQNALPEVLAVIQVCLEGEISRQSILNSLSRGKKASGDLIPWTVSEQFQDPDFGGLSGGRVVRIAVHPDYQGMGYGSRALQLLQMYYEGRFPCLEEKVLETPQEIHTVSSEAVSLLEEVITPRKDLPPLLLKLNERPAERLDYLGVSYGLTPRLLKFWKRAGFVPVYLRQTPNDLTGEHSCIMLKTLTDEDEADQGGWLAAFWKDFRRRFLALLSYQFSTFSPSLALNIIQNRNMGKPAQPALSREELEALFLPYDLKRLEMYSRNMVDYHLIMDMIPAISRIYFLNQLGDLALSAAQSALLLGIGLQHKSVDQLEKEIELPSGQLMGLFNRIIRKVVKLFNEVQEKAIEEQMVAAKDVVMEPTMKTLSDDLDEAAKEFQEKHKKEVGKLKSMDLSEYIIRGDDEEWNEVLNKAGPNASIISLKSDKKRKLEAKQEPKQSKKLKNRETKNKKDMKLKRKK
# Sequence of UniProt Q9H0C8 (Q9H0C8 whole entry): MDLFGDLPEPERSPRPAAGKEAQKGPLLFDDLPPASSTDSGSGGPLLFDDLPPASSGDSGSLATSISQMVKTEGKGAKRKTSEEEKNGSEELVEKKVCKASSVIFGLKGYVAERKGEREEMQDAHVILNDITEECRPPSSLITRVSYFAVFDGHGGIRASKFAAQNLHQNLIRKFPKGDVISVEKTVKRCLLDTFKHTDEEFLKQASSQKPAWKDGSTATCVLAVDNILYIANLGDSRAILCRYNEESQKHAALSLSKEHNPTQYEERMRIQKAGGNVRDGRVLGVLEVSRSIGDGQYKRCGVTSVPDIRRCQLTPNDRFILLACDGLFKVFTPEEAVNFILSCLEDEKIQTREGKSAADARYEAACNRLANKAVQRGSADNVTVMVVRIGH
# Sequence of UniProt Q9Y6A4 (Q9Y6A4 whole entry): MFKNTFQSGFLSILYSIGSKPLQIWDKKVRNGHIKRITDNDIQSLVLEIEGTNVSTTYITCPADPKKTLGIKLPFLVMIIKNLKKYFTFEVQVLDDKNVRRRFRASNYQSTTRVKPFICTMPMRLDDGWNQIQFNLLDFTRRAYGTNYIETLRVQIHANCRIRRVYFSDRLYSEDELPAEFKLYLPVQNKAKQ
# Sequence of UniProt Q9NX05 (Q9NX05 whole entry): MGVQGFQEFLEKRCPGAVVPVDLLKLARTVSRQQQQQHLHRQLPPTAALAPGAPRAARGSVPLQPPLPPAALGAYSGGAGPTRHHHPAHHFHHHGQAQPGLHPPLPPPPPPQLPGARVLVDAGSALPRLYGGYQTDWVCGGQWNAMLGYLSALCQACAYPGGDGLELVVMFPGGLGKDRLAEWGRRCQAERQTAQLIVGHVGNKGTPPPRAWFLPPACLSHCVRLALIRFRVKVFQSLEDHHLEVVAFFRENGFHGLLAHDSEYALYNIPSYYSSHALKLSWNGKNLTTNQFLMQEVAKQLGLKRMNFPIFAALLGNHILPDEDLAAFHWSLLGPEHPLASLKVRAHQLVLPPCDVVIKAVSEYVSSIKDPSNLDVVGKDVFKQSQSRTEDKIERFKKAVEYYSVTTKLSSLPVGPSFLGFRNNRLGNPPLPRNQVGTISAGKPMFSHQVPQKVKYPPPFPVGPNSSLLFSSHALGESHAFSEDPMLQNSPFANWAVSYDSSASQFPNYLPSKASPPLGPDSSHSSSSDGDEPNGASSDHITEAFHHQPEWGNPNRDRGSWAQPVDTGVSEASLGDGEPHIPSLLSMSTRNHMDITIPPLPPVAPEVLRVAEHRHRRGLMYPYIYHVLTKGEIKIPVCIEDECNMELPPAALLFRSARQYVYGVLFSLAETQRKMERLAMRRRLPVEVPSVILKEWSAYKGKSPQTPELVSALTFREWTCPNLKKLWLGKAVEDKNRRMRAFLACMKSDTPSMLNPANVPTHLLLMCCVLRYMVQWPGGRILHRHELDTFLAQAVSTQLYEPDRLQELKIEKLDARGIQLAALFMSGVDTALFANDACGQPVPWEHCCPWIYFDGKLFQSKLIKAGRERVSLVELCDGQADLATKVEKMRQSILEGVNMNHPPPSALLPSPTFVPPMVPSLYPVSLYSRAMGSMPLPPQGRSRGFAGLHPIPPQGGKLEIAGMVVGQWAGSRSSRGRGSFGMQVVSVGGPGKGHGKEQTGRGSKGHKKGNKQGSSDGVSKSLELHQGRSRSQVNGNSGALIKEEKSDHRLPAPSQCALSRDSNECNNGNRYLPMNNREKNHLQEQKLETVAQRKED
# Sequence of UniProt Q9Y4P8 (Q9Y4P8 whole entry): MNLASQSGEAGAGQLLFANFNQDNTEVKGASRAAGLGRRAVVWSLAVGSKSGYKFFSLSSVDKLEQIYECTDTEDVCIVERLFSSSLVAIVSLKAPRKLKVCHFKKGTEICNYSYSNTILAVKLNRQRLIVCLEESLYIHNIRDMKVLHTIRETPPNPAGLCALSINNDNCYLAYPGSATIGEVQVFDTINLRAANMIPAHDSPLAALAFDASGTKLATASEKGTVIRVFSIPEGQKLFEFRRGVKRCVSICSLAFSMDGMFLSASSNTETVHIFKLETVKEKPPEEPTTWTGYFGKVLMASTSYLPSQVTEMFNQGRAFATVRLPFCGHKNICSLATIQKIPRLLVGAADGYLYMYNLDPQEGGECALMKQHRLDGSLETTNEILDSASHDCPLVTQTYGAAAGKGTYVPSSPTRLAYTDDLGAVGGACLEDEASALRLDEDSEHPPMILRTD
row,Target,NP40-soluble protein abundance
1,MTMR6 (UniProt Q9Y217),0.913 ± 0.042
2,UniProt Q9Y2A7|Q9Y2A7-2,0.973 ± 0.011
3,TMOD3 (UniProt Q9NYL9),1.08 ± 0.04
4,UniProt Q9Y3D9|J3QLR8,1.73 ± 0.19
5,FAM117A (UniProt Q9C073),1.12 ± 0.086
6,PEF1 (UniProt Q9UBV8),1.02 ± 0.14
7,UniProt Q9H8M2|Q9H8M2-3|Q9H8M2-6,1.09 ± 0.04
8,UniProt Q9Y3U8|J3QSB5,0.919 ± 0.16
9,UniProt Q9BTY7,1.03 ± 0.14
10,UniProt Q9NVI7-2,2.11 ± 0.29
11,SAMM50 (UniProt Q9Y512),0.949 ± 0.17
12,UniProt Q9Y6A4,0.957 ± 0.11
13,UniProt Q9Y333,0.963 ± 0.059
14,UniProt Q92900|Q92900-2,0.884 ± 0.011
15,DCUN1D5 (UniProt Q9BTE7),0.883 ± 0.074
16,UniProt Q9NW08|Q9NW08-2,1.09 ± 0.17
17,UniProt Q9NR28|Q9NR28-2,1.01 ± 0.035
18,UniProt Q96BY9|H0YAZ1,1.07 ± 0.22
19,LUC7L2 (UniProt Q9Y383),1.7 ± 0.16

row,Target,NP40-soluble protein abundance
1,UniProt Q9Y3L3|Q9Y3L3-2,1.01 ± 0.034
2,CCDC134 (UniProt Q9H6E4),0.86 ± 0.091
3,UTP18 (UniProt Q9Y5J1),1.57 ± 0.17
4,FBXO28 (UniProt Q9NVF7),1.61 ± 0.25
5,UniProt Q9H832|Q9H832-2,0.963 ± 0.064
6,UniProt Q9UJX6|Q9UJX6-2,1.22 ± 0.48
7,CORO2A (UniProt Q92828),1.42 ± 0.058
8,CDV3 (UniProt Q9UKY7),1.11 ± 0.068
9,RAB21 (UniProt Q9UL25),0.813 ± 0.093
10,LARS (UniProt Q9P2J5),1.09 ± 0.23
11,NCOA5 (UniProt Q9HCD5),2.4 ± 0.19
12,UniProt Q92804|Q92804-2,2.59 ± 0.54
13,UniProt Q9NVR5,0.906 ± 0.082
14,FAM120C (UniProt Q9NX05),1.25 ± 0.061
15,UniProt Q9Y4P8|Q9Y4P8-4|Q9Y4P8-6,0.896 ± 0.021
16,TESC (UniProt Q96BS2),0.915 ± 0.09
17,UniProt Q969H8,0.764 ± 0.085
18,NAT10 (UniProt Q9H0A0),1.59 ± 0.11
19,ILKAP (UniProt Q9H0C8),0.869 ± 0.065

# From the supplement of paper PMC6411743
